Assay results taken from PubChem BioAssay (Tox21).
Records with an inconclusive call do not appear. The source made the active and inactive calls. Unless noted, the call rests on the fitted dose curve; in most records, active means well fitted curve in the direction sought with a large enough effect in the repeat runs; inconclusive means weak or mixed curves; inactive means no such curve, though single readings can be large; an effect the other way counts as inactive or inconclusive.

Assays:
[1] = qHTS assay for small molecule agonists of the p53 signaling pathway (AID 651631; calls by dose curve; further: nearly all actives have a fitted effect of over 15% in size)
In short: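 Read-out is beta-lactamase FRET fluorescence measured 2 h after substrate addition at room temperature, in HCT-116 cells with a p53 response element-driven reporter exposed to compounds for 16 h at 37 °C.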

[2] = qHTS assay for small molecule agonists of the p53 signaling pathway - cell viability (AID 651633; calls by dose curve;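 further: p53RE-bla HCT reporter cells with a stable beta-lactamase p53 reporter; series mostly up to about 83 µM; nearly all actives have a fitted effect of over 30% in size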)
In short: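 Viability counter-read: CellTiter-Glo luminescence (30 min, room temperature) in the same p53RE-bla plates. These plates had been exposed to compounds for 16 h at 37 C.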

[3] = qHTS assay to identify small molecule antagonists of the androgen receptor (AR) signaling pathway using the MDA cell line - cell viability counter screen (AID 743041; further: nearly all actives have a fitted effect of over 45% in size)
In short: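 Using the breast carcinoma line MDA-kb2 AR-luc, test chemicals were co-incubated with R1881 for 16 h; CellTiter-Fluor reagent, added at 15.5 h, provided a fluorescence measure of live cells.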

[4] = qHTS assay to identify small molecule antagonists of the thyroid receptor (TR) signaling pathway - cell viability counter screen (AID 743064); further: nearly all actives have a fitted effect of over 50% in size; further: potency means the concentration at half of the fitted maximal effect
In short: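 Fluorescence from CellTiter-Fluor, added after 23.5 h exposure at 37 °C, reported viability of GH3.TRE-Luc cells co-treated with compound and 1 nM T3. Measured in the same wells as the luciferase TR readout.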

[5] = qHTS assay to identify small molecule antagonists of the thyroid receptor (TR) signaling pathway (AID 743065); further: nearly all actives have a fitted effect of over 55% in size; further: potency means the concentration at half of the fitted maximal effect
In short: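 Antagonism measured as loss of luciferase signal in GH3 cells stably carrying a TRE-luciferase reporter, co-treated with compound and T3 (1 nM final) for 23.5 h at 37 C. Viability was read in the same well by CellTiter-Fluor.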

[6] = test system: thyroid hormone receptor (rat, GH3 cells); test: qHTS assay to identify small molecule agonists of the thyroid receptor (TR) signaling pathway (AID 743066; calls by dose curve)
[7] = qHTS assay to identify small molecule antagonists of the estrogen receptor alpha (ER-alpha) signaling pathway - cell viability counter screen (AID 743074; calls by dose curve;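 further: HEK293 cells carrying ER-alpha-UAS-bla reporter stimulated with 17beta-estradiol; nearly all actives have a fitted effect of over 45% in size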)
[8] = biological target: Estrogen receptor (Homo sapiens) (UniProt P03372); test: qHTS assay to identify small molecule agonists of the estrogen receptor alpha (ER-alpha) signaling pathway (AID 743075; calls by dose curve;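 further: HEK293 GripTite cells with ER-alpha and UAS-driven beta-lactamase reporter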)
Estrogen receptor (Homo sapiens), sequence (P03372 whole entry, looked up): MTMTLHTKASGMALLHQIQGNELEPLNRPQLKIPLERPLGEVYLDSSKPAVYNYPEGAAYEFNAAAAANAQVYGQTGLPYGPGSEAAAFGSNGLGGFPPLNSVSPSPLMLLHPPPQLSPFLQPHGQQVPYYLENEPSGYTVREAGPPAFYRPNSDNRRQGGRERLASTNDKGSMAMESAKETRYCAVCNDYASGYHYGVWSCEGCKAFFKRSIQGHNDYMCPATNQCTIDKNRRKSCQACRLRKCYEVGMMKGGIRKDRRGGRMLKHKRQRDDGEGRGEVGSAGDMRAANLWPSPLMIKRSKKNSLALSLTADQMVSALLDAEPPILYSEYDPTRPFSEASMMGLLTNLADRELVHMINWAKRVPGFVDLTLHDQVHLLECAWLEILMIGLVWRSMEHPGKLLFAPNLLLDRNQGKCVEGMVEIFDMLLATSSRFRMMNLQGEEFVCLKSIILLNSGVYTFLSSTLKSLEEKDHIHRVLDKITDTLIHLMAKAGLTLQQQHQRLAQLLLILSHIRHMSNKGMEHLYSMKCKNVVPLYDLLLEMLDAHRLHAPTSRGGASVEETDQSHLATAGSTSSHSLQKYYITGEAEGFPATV

[9] = biological target: Estrogen receptor (Homo sapiens) (UniProt P03372); test: qHTS assay to identify small molecule agonists of the estrogen receptor alpha (ER-alpha) signaling pathway using the BG1 cell line (AID 743079); further: nearly all actives have a fitted effect of over 20% in size; further: potency means the concentration at half of the fitted maximal effect
[10] = qHTS assay to identify small molecule antagonists of the estrogen receptor alpha (ER-alpha) signaling pathway using the BG1 cell line (AID 743080; calls by dose curve;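 further: BG1 cells stimulated with 17beta-estradiol alongside compound; series mostly up to about 70 µM; nearly all actives have a fitted effect of over 25% in size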)
In short: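 BG1-Luc-4E2 cells (endogenous full-length ER-alpha, stable 4×ERE-luciferase) were starved 5 days in phenol-red-free medium with 10% charcoal-stripped FBS, plated 24 h, then given compound plus 17beta-estradiol for 21.5 h at 37 C; ONE-Glo luminescence read after 30 min.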

[11] = qHTS assay to identify small molecule antagonists of the estrogen receptor alpha (ER-alpha) signaling pathway using the BG1 cell line - cell viability counter screen (AID 743081);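 further: compound given together with 17beta-estradiol as the ER stimulus; series mostly up to about 70 µM; nearly all actives have a fitted effect of over 45% in size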
[12] = qHTS assay to identify small molecule that activate the aryl hydrocarbon receptor (AhR) signaling pathway - cell viability counter screen (AID 743086);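 further: HepG2 liver cells carrying the AhR DRE luciferase reporter; series mostly up to about 70 µM; nearly all actives have a fitted effect of over 45% in size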
In short: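 Cytotoxicity counter screen: CellTiter-Fluor signal (30 min, 37 C) in 4000 HepG2 cells/well carrying the DRE-luciferase reporter, following 24 h compound exposure at 37 C.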

[13] = biological target: Peroxisome proliferator-activated receptor gamma (Homo sapiens) (UniProt P37231); test: qHTS assay to identify small molecule agonists of the peroxisome proliferator-activated receptor gamma (PPARg) signaling pathway (AID 743094; active means well fitted activation curve with a large enough effect in the signal ratio in the repeat runs, not every such curve was filed as active; the % refers to the signal ratio)
Peroxisome proliferator-activated receptor gamma (Homo sapiens), sequence (P37231 whole entry, looked up): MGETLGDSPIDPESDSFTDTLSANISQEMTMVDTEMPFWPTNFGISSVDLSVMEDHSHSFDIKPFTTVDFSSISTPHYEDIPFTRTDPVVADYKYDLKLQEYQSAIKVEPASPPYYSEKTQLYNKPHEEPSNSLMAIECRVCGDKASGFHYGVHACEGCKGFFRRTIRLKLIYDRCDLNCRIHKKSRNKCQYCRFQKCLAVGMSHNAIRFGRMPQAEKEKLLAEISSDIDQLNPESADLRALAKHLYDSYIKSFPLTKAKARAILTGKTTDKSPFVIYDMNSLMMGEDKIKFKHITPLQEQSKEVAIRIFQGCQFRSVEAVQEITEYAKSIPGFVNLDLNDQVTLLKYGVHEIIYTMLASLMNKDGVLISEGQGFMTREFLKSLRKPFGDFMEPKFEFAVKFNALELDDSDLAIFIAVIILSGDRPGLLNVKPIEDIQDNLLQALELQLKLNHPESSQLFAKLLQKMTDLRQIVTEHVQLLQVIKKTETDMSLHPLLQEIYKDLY
In short: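 Reporter activation was scored by fluorescence of cleaved LiveBLAzer B/G substrate (1 h, room temperature) in PPARg-bla HEK293H cells previously treated 17 h at 37C with DMSO-dissolved compounds.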

[14] = qHTS assay to test for compound auto fluorescence at 460 nm (blue) in HEK293 cell free culture (AID 720681)
In short: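 Blue fluorescence (Ex 405/Em 460 nm, triamterene-equivalent) was read immediately after pin transfer of compound or DMSO into medium (DMEM, 10% FBS) without cells.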

[15] = qHTS assay to test for compound auto fluorescence at 590 nm (red) in HEK293 cell free culture (AID 720683)
In short: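 Red-channel autofluorescence of compounds in culture medium (DMEM, 10% FBS), no cells, measured at 540/590 nm. Rose Bengal sodium is the reference fluorophore for equivalence.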

[16] = qHTS assay for identifying genotoxic compounds that show differential cytotoxicity against isogenic chicken DT40 cell lines with known DNA damage response pathways - wild type cell line (AID 743012); further: nearly all actives have a fitted effect of over 60% in size; further: potency means the concentration at half of the fitted maximal effect
In short: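 Luminescent ATP viability signal (CellTiter-Glo, 30 min RT) recorded after wild type DT40 cells were incubated with compounds for 40 h at 37 C/5% CO2.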

[17] = qHTS assay for identifying genotoxic compounds that show differential cytotoxicity against isogenic chicken DT40 cell lines with known DNA damage response pathways - Rev3 mutant cell line (AID 743014); further: nearly all actives have a fitted effect of over 55% in size; further: potency means the concentration at half of the fitted maximal effect
[18] = qHTS assay for identifying genotoxic compounds that show differential cytotoxicity against isogenic chicken DT40 cell lines with known DNA damage response pathways - Rad54/Ku70 mutant cell line (AID 743015); further: nearly all actives have a fitted effect of over 60% in size; further: potency means the concentration at half of the fitted maximal effect
[19] = qHTS assay to identify small molecule antagonists of the androgen receptor (AR) signaling pathway - cell viability counter screen (AID 743033; further: nearly all actives have a fitted effect of over 45% in size)
[20] = biological target: Nuclear receptor subfamily 1 group I member 2 (Homo sapiens) (UniProt O75469); test: CYP3A4 induction through human pregnane X receptor (PXR) by small molecules, qHTS assay (AID 1346984); further: nearly all actives have a fitted effect of over 40% in size
In short: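 Induction measured in HepG2-based DPX-2 cells co-expressing human PXR and a CYP3A4 promoter-driven luciferase. After a 24-hour compound exposure, cells received CYP3A4 luciferin substrate at 3uM final for 3 hours, and light output was then recorded.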

Measured: Potency

C=CCC1([C@@H](C)CCC)C(=O)NC(=O)NC1=O
inactive: [1] | [2] | [3] | [4] | [5] | [6] | [7] | [8] | [9] | [10] | [11] | [12] | [13]

C[C@H]1[C@H]2Cc3ccc(O)cc3[C@]1(C)CCN2CCc1ccccc1
active: [16] 6.8 µM | [17] 15.2 µM | [18] 17.1 µM | [4] 30.4 µM | [5] 27.1 µM
inactive: [2] | [14] | [15] | [19] | [6] | [7] | [8] | [9]

CC(C)[C@H]1C(=O)N2CCC[C@H]2[C@]2(O)O[C@](NC(=O)[C@@H]3C[C@@H]4c5cccc6[nH]cc(c56)C[C@H]4N(C)C3)(C(C)C)C(=O)N12
active: [16] 29.8 µM | [17] 29.8 µM | [18] 26.6 µM | [4] 29.8 µM | [5] 29.8 µM | [9] 11.9 µM
inactive: [1] | [2] | [14] | [15] | [19] | [7] | [8] | [10]

CNC(C)CC1CCCCC1 (stereo unspecified)
inactive: [1] | [2] | [15] | [3] | [4] | [5] | [6] | [7] | [8] | [9] | [10] | [12] | [13]

C[C@@H](N)C(=O)c1ccccc1
inactive: [2] | [14] | [16] | [17] | [18] | [19] | [3] | [4] | [5] | [6] | [8] | [9] | [10] | [11] | [12] | [13]

S=C(S)N1CCNCC1
inactive: [2] | [14] | [15] | [16] | [18] | [19] | [3] | [4] | [5] | [6] | [7] | [8] | [9] | [10] | [11] | [12] | [13] | [20]

COc1cc([C@@H]2c3cc4c(cc3[C@H](O)[C@H]3COC(=O)[C@H]23)OCO4)cc(OC)c1OC
inactive: [1]

CCNCC(O)c1cccc(O)c1 (stereo unspecified)
inactive: [1] | [14] | [15] | [16] | [17] | [18] | [19] | [3] | [4] | [5] | [6] | [7] | [8] | [9] | [10] | [12] | [13] | [20]

C[C@@H]1[C@@H]2Cc3ccc(O)cc3[C@@]1(C)CCN2CCc1ccccc1
inactive: [2] | [14] | [15] | [7] | [8] | [11]
active: [16] 3.81 µM | [17] 9.57 µM | [18] 7.6 µM | [4] 60.4 µM | [5] 53.8 µM

CN1[C@@H]2CC[C@H]1CC(OC1c3ccccc3CCc3ccccc31)C2 (stereo partly specified)
active: [16] 7.17 µM | [18] 11.4 µM | [4] 2.85 µM | [5] 5.07 µM
inactive: [2] | [14] | [15] | [19] | [3] | [6] | [7] | [8] | [9] | [10] | [11] | [12] | [13] | [20]

O=C(OCCN1CCCCC1)C(O)(c1ccccc1)c1ccccc1
inactive: [2] | [14] | [15] | [16] | [17] | [18] | [19] | [3] | [4] | [5] | [6] | [7] | [8] | [9] | [10] | [11] | [12] | [13] | [20]

Brc1ccc(Oc2ccc(Br)cc2)cc1
inactive: [1]

CC1(C)C(C=C(Cl)Cl)C1C(=O)OCc1cccc(Oc2ccccc2)c1 (stereo unspecified)
inactive: [1]

COc1ccc(OC)c(C[C@H](C)N)c1
inactive: [15] | [16] | [18] | [4] | [8] | [9] | [10] | [11] | [12] | [13]
